Assay outcomes from PubChem BioAssay.
TDP1 cell noCPT: qHTS for Inhibitors of human tyrosyl-DNA phosphodiesterase 1 (TDP1): qHTS in cells in absence of CPT; DT40 Tdp1-/- hTDP1 cells, no CPT, ATP luminescence, 48 h; Potency, µM (doses to about 46.2 µM), for inactives: top-dose activity change, negative = growth inhibition, most hits filed as inhibitors; 420,000 compounds, 15% hits; AID 686978, 2013; further: potency means the concentration at half of the fitted maximal effect; nearly all actives have a fitted effect of over 55% in size
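Compound effects on proliferation are scored in DT40 Tdp1-/-;hTDP1 cells in the absence of CPT. ATP levels (CellTiter-Glo luminescence) are recorded after a ≥48 hr, 37 °C incubation.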
CtBP-E1A inh: inhibitors of CtBP/E1A interaction; AlphaScreen GST-E1A/His-CtBP binding, 1536-well; active compounds read low; activity change, % (no concentration beside the values); 340,000 compounds, 0.49% hits; in the data active means activity change below about -65%; inconclusive means mostly about -30% to -63%
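Steps: dispense buffer (Tris pH 8.0, NaCl 300 mM, TCEP 1 mM, BSA, Tween 20); add 5X protein mix (GST-E1A, His-CtBP, 125 nM each); pin 23 nL compound; 2 h at 37 °C, dark; add 5X beads (50 ug/mL); 1 h; read.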
Six1-Eya2 blk: inhibitors of human Six1/Eya2 interaction; AlphaScreen GST-Six1/His-Eya2 binding, biochemical; active compounds read low; activity change, % (concentration not given with the values); Q15475+O00167; 360,000 compounds, 0.56% hits; in the data active means activity change below about -65%; inconclusive means mostly about -30% to -63%
Target sequence (O00167 whole entry, looked up): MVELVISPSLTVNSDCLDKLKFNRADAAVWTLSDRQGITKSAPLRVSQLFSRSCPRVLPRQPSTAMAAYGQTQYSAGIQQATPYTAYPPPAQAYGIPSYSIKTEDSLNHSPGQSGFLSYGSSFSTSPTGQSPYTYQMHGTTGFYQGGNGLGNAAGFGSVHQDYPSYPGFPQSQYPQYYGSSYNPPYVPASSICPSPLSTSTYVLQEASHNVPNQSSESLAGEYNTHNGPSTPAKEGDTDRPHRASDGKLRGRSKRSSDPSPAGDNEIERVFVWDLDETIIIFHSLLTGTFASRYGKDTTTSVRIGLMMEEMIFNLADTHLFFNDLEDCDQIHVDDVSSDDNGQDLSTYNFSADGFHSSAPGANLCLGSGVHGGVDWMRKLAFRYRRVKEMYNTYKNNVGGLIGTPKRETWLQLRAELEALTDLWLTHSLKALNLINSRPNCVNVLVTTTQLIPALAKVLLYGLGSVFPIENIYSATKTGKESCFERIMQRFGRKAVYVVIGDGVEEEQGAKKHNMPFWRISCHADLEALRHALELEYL
Target sequence (Q15475 whole entry, looked up): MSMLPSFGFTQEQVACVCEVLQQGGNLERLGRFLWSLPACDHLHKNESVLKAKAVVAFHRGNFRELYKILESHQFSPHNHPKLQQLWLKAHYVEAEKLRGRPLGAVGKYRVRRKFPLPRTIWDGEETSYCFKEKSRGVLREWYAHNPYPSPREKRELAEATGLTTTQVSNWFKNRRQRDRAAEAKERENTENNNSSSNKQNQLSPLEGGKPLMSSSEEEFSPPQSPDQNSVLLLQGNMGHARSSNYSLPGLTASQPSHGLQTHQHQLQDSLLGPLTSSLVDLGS
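Compounds are tested against tagged Six1 and Eya2 proteins bridged by glutathione donor and nickel acceptor beads; after a one-hour incubation at 37 °C without light, AlphaScreen emission is recorded.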
TDP1 cell CPT: DT40-hTDP1 cell growth loss with CPT; chicken DT40 Tdp1-/-;hTDP1 cells + 20 nM CPT, ATP luminescence, 48 h; Potency, µM (titrated, usually from 46.2 µM), without a hit: at the highest dose activity change, negative = growth inhibition, hits mostly inhibitors; 420,000 compounds, 12% hits; AID 686979; further: potency means the concentration at half of the fitted maximal effect; nearly all actives have a fitted effect of over 55% in size
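Cell growth measured by CellTiter-Glo luminescence after a minimum 48 h, 37 C compound exposure with 20 nM CPT in Tdp1-knockout DT40 cells stably expressing hTDP1, seeded 400/well; qHTS titration format.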
IL-1B inflam inh: inhibitors of inflammasome signaling (IL-1 beta secretion) | 360,000 compounds, 4.7% hits | activity change, % at 57.5 µM | THP-1 LPS/ATP IL-1B secretion, AlphaLISA, 16 h; active compounds read low; in the data active means activity change below about -50%; inconclusive means mostly about -30% to -49%
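Secreted IL-1B measured by AlphaLISA bead assay after 16 h compound exposure of THP-1 cells; compounds (final up to 57.5 uM) added 1 h before LPS (250 ng/mL) and ATP (1.25 mM) stimulation; lower signal means less secretion.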
TDP1 block: inhibitors of human tyrosyl-DNA phosphodiesterase TDP1 | Potency, µM (series often up to 130 µM), for the others: top-dose activity change, negative = inhibition, most hits filed as inhibitors | recombinant TDP1, AlphaScreen DNA substrate cleavage | 350,000 compounds, 0.28% hits | Q9NUW8; further: potency means the concentration at half of the fitted maximal effect; nearly all actives have a fitted effect of over 40% in size
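Tdp1 1 nM final; 15 min RT w/ cpd; substrate 15 nM, 5 min; beads 10 ug/ml, 10 min; AlphaScreen read. Neg ctrl: no enzyme.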
Active calls of the source: *; ? = inconclusive; · = no result shown; [ ] = another dose, or the depositor's remark. Shown are actives, neighbours in structure and some others; about 18% of the full set was active somewhere. Unless noted, the call rests on the fitted dose curve; in most records, active means well fitted curve in the direction sought with a large enough effect; inconclusive means small, poorly fitted or top-dose-only effect, or another doubt; inactive means no such curve, though single readings can be large; an effect the other way counts as inactive or inconclusive. On the % scale 0 is the no-effect control and ±100 the full control effect.

SMILES	TDP1 cell noCPT	CtBP-E1A inh	Six1-Eya2 blk	TDP1 cell CPT	IL-1B inflam inh	TDP1 block
CCOC(=O)CCCCC(=O)c1[nH]c(=O)[nH]c1CN1CCOCC1	2%	6	2	7%	-74*	11%
O=c1[nH]c2ccccc2nc1/C=C/c1ccc(F)cc1	?	?	-10	?	18	·
CCN(CC)c1ccc(NC(=O)CSc2nc(C3CC3)nc3ccccc23)cc1C	5.2µM*	-20	-16	4.1µM*	-18	-5%
CC(C)[C@H](NC(=O)OC(C)(C)C)c1nnc(S(=O)(=O)Cc2c(F)cccc2Cl)o1	1.6µM*	5	4	1.2µM*	?	2%
O=C(/C=C/c1ccccc1)NC(=S)Nc1ccccc1O	21µM*	-6	4	?	-63*	·
O=C1[C@H]2CCC=C[C@H]2[C@H](c2cccc(Br)c2)N1Cc1ccccc1	13µM*	-3	5	?	14	-1%[56.1 µM]
COc1ccc(CCNC(=O)CCCn2c(=O)c3ccccc3n(CC(=O)Nc3cccc(C)c3)c2=O)cc1OC	18µM*	·	·	?	·	-1%
Cc1cccc(NC(=O)CSc2nc3ccc(NC(=O)COc4ccccc4C)cc3s2)c1	16µM*	·	·	15µM*	·	5%
Clc1ccccc1CN(Cc1ccco1)Cc1nnnn1C1CCCC1	?	4	0	?	-1	-14%
COc1cc(C(c2c(C)[nH][nH]c2=O)c2c(C)[nH][nH]c2=O)ccc1OC(C)C	-23%	5	2	12%	-70*	-7%
NC(=O)C1CCN(C(=O)C2CCC(=O)N(Cc3ccc(Cl)cc3)C2)CC1 (stereo not drawn)	-4%	3	3	-4%	12	·
Cn1c(=O)cc(OCC(=O)NCCCN2CCN(c3ccccc3F)CC2)c2ccccc21	?	-1	-8	?	-6	-1%
O=c1cc(CSc2nnc(Nc3ccccc3F)s2)nc2sccn12	23µM*	2	-1	?	-9	5%
c1ccc(-n2c(SCC3CCCCO3)nnc2-c2cccs2)cc1 (stereo not drawn)	?	-21	-10	18µM*	-11	-1%
COc1ccc(/C(C)=N/NC(=O)OC(C)(C)C)cc1[N+](=O)[O-]	0%	·	-3	9%	0	5%
Cc1cccc(-n2nnnc2SCn2nnc3ccccc3c2=O)c1	?	3	8	?	9	-4%
CCN(CC)CCN(Cc1cc2cc3c(cc2[nH]c1=O)OCO3)C(=S)NCC(C)C	-21%	-4	0	-25%	0	·
COc1ccc(CC(N)c2csc(NC(=O)c3ccccc3OC)n2)cc1 (stereo not drawn)	-25%	-4	-18	?	-7	·
CC(C(=O)OCC(=O)c1cccc([N+](=O)[O-])c1)N1C(=O)C2C3CCC(C3)C2C1=O (stereo not drawn)	4%	12	2	?	11	2%
Cc1ccc(-c2cn3cccnc3n2)cc1NC(=O)Nc1ccc(F)cc1	·	·	·	·	·	1%
COc1ccc(CCNC(=O)CN(c2ccc(OC)c(OC)c2)S(C)(=O)=O)cc1OC	1%	2	1	-10%	0	5%
CN(C)c1ccc(N=Nc2ccccc2C(=O)OCC(=O)Nc2ccccc2C(F)(F)F)cc1	23µM*	-29	-71*	?	-25	12%
CCn1c(SCC(N)=O)nc2cc(S(=O)(=O)N3CCOCC3)ccc21	-3%	-7	7	-26%	-6	5%
COc1cc(OC)cc(C(=O)Nc2ccc(S(=O)(=O)N3CCCCC3c3cccnc3)cc2)c1 (stereo not drawn)	26µM*	·	·	?	·	12%
Cc1c(C(=O)N2CCCCC2)oc2ccc(S(=O)(=O)N3CC(C)CC(C)C3)cc12 (stereo not drawn)	13µM*	0	-10	18µM*	?	1%
SMILES	TDP1 cell noCPT	CtBP-E1A inh	Six1-Eya2 blk	TDP1 cell CPT	IL-1B inflam inh	TDP1 block
Cc1cc(C(=O)N/N=C/c2cc(Br)ccc2OC(=O)c2ccccc2Cl)n[nH]1	4.6µM*	0	?	5.8µM*	78	-1%
O=C(COc1ccccc1Cl)NCc1nc(-c2ccccc2)no1	-8%	2	6	-15%	47	4%
CNc1ncnc2c1ncn2[C@H]1CN(Cc2ccc(-c3ccccc3)cc2)C[C@@H](CO)O1	23µM*	-2	-7	?	1	·
CCCN(CCC)S(=O)(=O)c1ccc(NC(=O)c2cc(C(=O)OC)cc([N+](=O)[O-])c2)cc1	26µM*	13	8	23µM*	11	2%
O=C1C2C(c3ccccc3)CC=CC2[C@H](c2ccc3ccccc3c2)N1Cc1ccccc1 (stereo partly drawn)	23µM*	-1	-5	21µM*	-20	4%
O=[N+]([O-])c1c(Nc2ccccc2O)cc(Cl)c2nonc12	3.7µM*	-6	-27	4.6µM*	-102*	·
COc1ccc(NC(=O)C23CC4CC(C2)CC(c2ccc(C)cc2)(C4)C3)cc1	23µM*	0	35	29µM*	-7	2%
O=C(N/N=C/c1ccc([N+](=O)[O-])s1)c1ccncc1	6.5µM*	?	-7	6.5µM*	-98*	0%
CS(=O)(=O)Nc1ccc(C2=NN(C(=O)C3CCCCC3)C(c3cccs3)C2)cc1 (stereo not drawn)	23µM*	3	-3	?	-59*	3%
Cc1cc(C(=O)c2ccc(C(C)(C)C)cc2)c(NC(=O)CCl)s1	4.6µM*	-5	-5	5.8µM*	-51*	5%
CCOc1cc(/C=N\NC(=O)c2ccc(NC(=O)CC)cc2)ccc1OC(=O)c1ccccc1	?	9	6	18µM*	-11	2%
Cc1ncc2c(c1CNC(=O)/C=C/c1cccs1)CCN(C(=O)c1noc3c1CCCC3)C2	-4%	·	·	15%[9.04 µM]	·	·
CCOc1ccc(CCNC(=O)C2CCCN(c3ncnc4c3nc3n4CCCCC3)C2)cc1 (stereo not drawn)	23µM*	2	-6	?	-12	4%
Cc1noc(C)c1S(=O)(=O)N1CCCC(C(=O)NCCC2=CCCCC2)C1 (stereo not drawn)	16µM*	8	3	?	14	6%
CCc1nnc(NC(=O)c2ccc(S(=O)(=O)N3CCCc4ccccc43)cc2)o1	11µM*	4	-7	?	56	12%
CS(=O)(=O)N1CCN(C(=O)C(Sc2ccccc2)c2ccccc2)CC1 (stereo not drawn)	-26%	6	3	-28%	5	1%
